This is an account of results in PubChem BioAssay.

The other results are listed elsewhere or left out. Active and inactive are the calls of the source. Unless noted, no stated cut-off is given here; in the data, active means response below about 75% or above about 130%; inactive means in between.

In general, inhibition refers to the drop in the measured response relative to a control, in per cent.

Test [1] deals with Regulator of G-protein signaling 16 (Homo sapiens) (UniProt O15492). Nature of the test: modulators of RGS–Galpha-o binding, primary screen, biochemical, multiplexed beads, flow cytometry, RGS4/7/8/16/19 (AID 1504).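 Further: fluorescently labeled Galpha-o bound to GDP with aluminium fluoride binding biotinylated RGS beads.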 To be noted: multiplexed bead flow cytometry, measured here: RGS16 interaction, at 10 µM. On the technique in general: In flow cytometry, cells or beads pass a laser one at a time.

Test [2] deals with Regulator of G-protein signaling 19 (Homo sapiens) (UniProt P49795). Described as above. To be noted: multiplexed bead flow cytometry, measured here: RGS19 interaction, at 10 µM.
The target in test [3] is Regulator of G-protein signaling 7 (Homo sapiens) (UniProt P49802). The test is described as above. The conditions noted are these: multiplexed bead flow cytometry, measured here: RGS7 interaction, at 10 µM.
Test [4] addresses Regulator of G-protein signaling 8 (Homo sapiens) (UniProt P57771). The test is described as above. The conditions noted are these: multiplexed bead flow cytometry, measured here: RGS8 interaction, at 10 µM.
Test [5] is described as follows: disruption of biotin probe capture by avidin, counter-screen for RGS protein interaction modulators, biochemical, flow cytometry, bead-based (AID 1783;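 active means inhibition above 50%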;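 further: median green fluorescence of gated singlet beads compared with DMSO control wells; 0% = DMSO wells and 100% = complete loss of bead fluorescence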). The conditions noted are these: streptavidin beads, fluorescein-biotin binding; at 10 µM, stronger effect = higher value. Background: Counterscreens check selectivity or assay interference.
For test [6], the target named is Guanine nucleotide-binding protein G(o) subunit alpha (Homo sapiens) (UniProt P09471). Put plainly: RGS8-Galphao binding modulators, confirmation, biochemical, multiplexed bead flow cytometry, single concentration (AID 1836; in the data active means binding response below about 72% or above about 130%; inactive means in between;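 further: Galphao activated as GDP AlF4 complex before binding bead RGS8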). The conditions noted are these: bead-based flow cytometry RGS8-Galphao binding, fluorescence; at 10 µM; actives lie on both sides.
Chain of Guanine nucleotide-binding protein G(o) subunit alpha (Homo sapiens) (P09471 whole entry, looked up): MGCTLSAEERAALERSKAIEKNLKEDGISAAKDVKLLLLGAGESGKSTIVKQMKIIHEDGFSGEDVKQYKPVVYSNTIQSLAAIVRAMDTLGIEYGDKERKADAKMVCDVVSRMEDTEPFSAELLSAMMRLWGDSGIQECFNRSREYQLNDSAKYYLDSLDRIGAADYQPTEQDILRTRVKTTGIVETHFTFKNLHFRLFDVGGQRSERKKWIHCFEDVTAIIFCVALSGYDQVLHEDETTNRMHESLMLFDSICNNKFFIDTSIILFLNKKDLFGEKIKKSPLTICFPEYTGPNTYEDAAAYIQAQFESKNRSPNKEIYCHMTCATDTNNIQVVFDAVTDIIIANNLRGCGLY
Test [7] shares this target. Put plainly: RGS7-Galphao binding modulators, confirmation, biochemical, multiplexed bead flow cytometry, single concentration (AID 1837).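 Further: fluorescent Galphao activated with GDP and aluminum fluoride binding bead-coupled RGS7.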 To be noted: bead-based flow cytometry RGS7-Galphao binding; at 10 µM; actives lie on both sides.
For test [8], the target named is Regulator of G-protein signaling 16 (Homo sapiens) + Guanine nucleotide-binding protein G(o) subunit alpha (Homo sapiens) (UniProt O15492+P09471). Nature of the test: modulators of RGS16-Galphao protein binding, confirmation, biochemical, single concentration, multiplexed bead flow cytometry (AID 1838; in the data active means response below about 74% or above about 130%; inactive means in between;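 further: Galphao activated as the GDP aluminium fluoride complex binding bead-coupled RGS16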). To be noted: bead-based flow cytometry, at 10 µM, actives lie on both sides.
Chain of Regulator of G-protein signaling 16 (Homo sapiens) + Guanine nucleotide-binding protein G(o) subunit alpha (Homo sapiens) (O15492 whole entry, looked up): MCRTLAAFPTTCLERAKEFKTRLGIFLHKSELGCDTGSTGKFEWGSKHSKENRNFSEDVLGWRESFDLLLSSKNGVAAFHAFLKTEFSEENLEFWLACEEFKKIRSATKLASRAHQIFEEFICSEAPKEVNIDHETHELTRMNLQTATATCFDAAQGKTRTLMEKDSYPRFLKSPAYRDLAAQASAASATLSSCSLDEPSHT
Chain of Regulator of G-protein signaling 16 (Homo sapiens) + Guanine nucleotide-binding protein G(o) subunit alpha (Homo sapiens) (P09471 whole entry, looked up): as the sequence (P09471 whole entry, looked up) above

In test [9] the target is Guanine nucleotide-binding protein G(o) subunit alpha (Homo sapiens) (UniProt P09471). Nature of the test: modulators of RGS4-Galphao protein binding, confirmation, biochemical, single concentration, multiplexed bead flow cytometry (AID 1840; in the data active means binding response below about 74% or above about 130%; inactive means in between). To be noted: at 10 µM, actives lie on both sides.
Test [10] addresses Guanine nucleotide-binding protein G(o) subunit alpha (Homo sapiens) + Regulator of G-protein signaling 19 (Homo sapiens) (UniProt P09471+P49795). Nature of the test: regulators of RGS19-Galphao binding, confirmation, biochemical, single point, multiplexed bead flow cytometry (AID 1841; in the data active means response below about 50% or above about 160%; inactive means in between;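 further: 100% = no compound control and 0% = blank background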). To be noted: bead-based flow cytometry RGS19-Galphao binding; at 10 µM; actives lie on both sides.

Chain of Guanine nucleotide-binding protein G(o) subunit alpha (Homo sapiens) + Regulator of G-protein signaling 19 (Homo sapiens) (P09471 whole entry, looked up): as above
Chain of Guanine nucleotide-binding protein G(o) subunit alpha (Homo sapiens) + Regulator of G-protein signaling 19 (Homo sapiens) (P49795 whole entry, looked up): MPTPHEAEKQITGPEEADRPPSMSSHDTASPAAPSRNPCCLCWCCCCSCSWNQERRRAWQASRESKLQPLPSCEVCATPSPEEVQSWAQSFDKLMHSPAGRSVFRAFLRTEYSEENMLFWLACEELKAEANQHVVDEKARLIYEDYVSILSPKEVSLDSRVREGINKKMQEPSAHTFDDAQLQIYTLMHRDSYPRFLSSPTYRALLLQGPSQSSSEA

As for `CN(C)S(=O)(=O)Oc1ccccc1C(=O)Nc1ccccc1Cl`, the RGS16–Galpha-o binding response in [1] amounted to 100%. Also, the RGS19–Galpha-o binding response in [2] worked out at 70.6%. In addition, the RGS7–Galpha-o binding response in test [3] came out at 223%. The molecule further came in with an RGS8–Galpha-o binding response in test [4] of 97.6%. Further, the inhibition in test [5] is -0.2% (inactive). Further, the results for the binding response (% of control) in test [6] and in test [9] were 97.3% (inactive) and 98.9% (inactive), respectively. The response (percent of control binding) is 101% (inactive) in test [7] and 83.3% (inactive) in test [10]. Also, the response (% of control binding) in test [8] is 100% (inactive).
Consider `COc1ccc(C(=O)COC(=O)c2ccc3ccccc3n2)cc1`, for which the RGS16–Galpha-o binding response in [1] is -0.98%. In addition, the RGS19–Galpha-o binding response in [2] is 167%. Also, the RGS7–Galpha-o binding response in test [3] was found to be 39%. For the same molecule, the RGS8–Galpha-o binding response in test [4] was 28.9%. Further, the inhibition in test [5] was -1% (inactive). The binding response (% of control) in test [6] was 95.5% (inactive); in test [9], 92.6% (inactive). The response (percent of control binding) was 86.7% (inactive) in [7] and 93.7% (inactive) in test [10]. Further, the response (% of control binding) in test [8] is 95.4% (inactive).
`CCCC(=O)n1nc(-c2ccccc2)nc1N`: in [1], the RGS16–Galpha-o binding response came out at 14.9%. Moreover, the RGS19–Galpha-o binding response in test [2] is -92.7%. In [3], the RGS7–Galpha-o binding response is 23.4%. Besides, the RGS8–Galpha-o binding response in test [4] is 20.9%.
Turning to `CCCC1C(c2ccccc2)C(C#N)(C#N)C2(C#N)CC1(N)NC2=O` (stereo unspecified), the RGS16–Galpha-o binding response in test [1] came to 178%. Further, in test [2], the RGS19–Galpha-o binding response came to 474%. Moreover, the RGS7–Galpha-o binding response in [3] was determined as 152%. The same molecule showed an RGS8–Galpha-o binding response in test [4] of 116%. The inhibition in test [5] is 0.8% (inactive). Further, the binding response (% of control) in [6] and in test [9] was 103% (inactive) throughout. The response (percent of control binding) in [7] and in test [10] was 105% (inactive) each time. Also, the response (% of control binding) in test [8] is 102% (inactive).
With `COc1cc(C2/C(=C(\O)c3ccc4c(c3)CC(C)O4)C(=O)C(=O)N2Cc2ccco2)ccc1O` (stereo unspecified), the RGS16–Galpha-o binding response in [1] was -10.7%. In addition, the RGS19–Galpha-o binding response in test [2] is 178%. The RGS7–Galpha-o binding response in test [3] is 17.7%. Also, in test [4], the RGS8–Galpha-o binding response came to 12.8%. In addition, the inhibition in test [5] is 1.5% (inactive). For the same molecule, the binding response (% of control) in [6] and in test [9] was 106% (inactive) throughout. Besides, the results for the response (percent of control binding) in [7] and in [10] were 110% (inactive) and 106% (inactive), respectively. In addition, the response (% of control binding) in test [8] was 109% (inactive).
Turning to `COCCNC(=S)N/N=C/c1c(C)[nH]c2ccccc12`, the RGS16–Galpha-o binding response in test [1] turned out to be 153%. The RGS19–Galpha-o binding response in test [2] came to 993%. Moreover, the RGS7–Galpha-o binding response in [3] was 142%. Further, in test [4], the RGS8–Galpha-o binding response came to 105%. Moreover, the inhibition in test [5] is 0.1% (inactive). Also, the binding response (% of control) was 105% (inactive) in test [6] and 161% [activator] (active) in test [9]. The response (percent of control binding) was 212% [activator] (active) in test [7] and 225% (active) in test [10]. The response (% of control binding) in test [8] was 134% [activator] (active).
Take `C=CCn1c(Cn2nnc3ccccc32)nnc1SCC(=O)N/N=C/c1cc(Br)cc(OC)c1O`: the RGS16–Galpha-o binding response in test [1] is -35.2%. Also, the RGS19–Galpha-o binding response in [2] came to 144%. Further, the RGS7–Galpha-o binding response in test [3] is -19.4%. Besides, the RGS8–Galpha-o binding response in [4] was determined as 5.17%.
The matching figures for `Cc1ccc(Cn2ccc(NC(=O)c3cc(C(C)C)on3)n2)cc1`: 47.2%, -20%, 43.9% and 55.8%.
The matching figures for `CCOc1ccccc1NC(=O)c1cc(S(=O)(=O)N2CCC3(CC2)OCCO3)ccc1F`: 4.15%, 139%, 15.2% and 33%.
For `Cc1ccccc1NC(=S)N(CCCN1CCOCC1)Cc1cccs1`, the RGS16–Galpha-o binding response in [1] was found to be 181%. Also, the RGS19–Galpha-o binding response in test [2] was 80%. Also, in test [3], the RGS7–Galpha-o binding response was found to be 106%. Besides, the RGS8–Galpha-o binding response in test [4] worked out at 118%. Also, in test [5], the inhibition was 2.8% (inactive). Moreover, the binding response (% of control) was 104% (inactive) in test [6] and 102% (inactive) in test [9]. In addition, the values for the response (percent of control binding) in [7] and in test [10] were 102% (inactive) and 107% (inactive), respectively. In addition, in [8], the response (% of control binding) was 104% (inactive).
Consider `Oc1ccc(N=Nc2nccs2)c(O)c1`, for which the RGS16–Galpha-o binding response in test [1] is -16.2%. The RGS19–Galpha-o binding response in test [2] was found to be 158%. Also, the RGS7–Galpha-o binding response in [3] was 270%. In test [4], this molecule returned an RGS8–Galpha-o binding response of 6.26%. For the same molecule, the inhibition in test [5] was -1.7% (inactive). For the same molecule, the results for the binding response (% of control) in test [6] and in test [9] were 99% (inactive) and 98.7% (inactive), respectively. The response (percent of control binding) is 96.5% (inactive) in test [7] and 99.6% (inactive) in test [10]. Moreover, in test [8], the response (% of control binding) is 97.6% (inactive).
